In PubChem BioAssay AID463173 (ICCB-Longwood Screening Facility, Harvard Medical School, 2010) one finds survival data, which are given here for 91 compounds.

The whole screen tested about 52,000 compounds, of which about 4,300 (8.3%) were called active. The sample as a whole holds a higher share of actives than the screen did. A number with no mark means an inactive call. No stated cut-off is given here; in the data, active means survival mostly below about 52% (no sharp cut-off); inactive means mostly above about 56%.

The subject of this assay is DeltatarO mutant. Briefly: growth inhibition of S. aureus wild type versus tarO mutant, primary screen, teichoic acid synthesis inhibitors, RN4220, OD600 (AID 463173). The settings on record: OD600, 18 h, active compounds read low, screened at 18.75 µg/mL (by protocol).
Consider `COc1ccc(-c2cc(C(F)(F)F)nc(S(C)(=O)=O)n2)cc1`, for which the survival is 83%.

Consider `Cc1ccc(NC(=O)c2nc(S(C)(=O)=O)ncc2N(Cc2ccco2)Cc2ccco2)cc1`, for which the survival was 44%.

`O=C(NC1CCCCC1)c1ccc(Cn2c(SCc3cccc(F)c3)nc3cccnc32)cc1`: the survival is 81%.

As to `CCOC(=O)C1CCCN(C(=O)c2ccccc2NC(=O)c2nsc3ccccc23)C1` (stereo unspecified), the survival is 130%.

Turning to `COc1ccc(CCCN=C(N)N)cc1Cl`, the survival was 105%.

Consider `CCN(CC)C(C)C#Cc1ccccc1` (stereo unspecified), for which the survival is 95%.

With `CCCC(=O)N(c1ccc2oc3c(c2c1)CCCC3)S(=O)(=O)c1cc(C)ccc1C`, the survival was 35% (active).

With `COc1ccc(NC(=O)C2CCCN(S(=O)(=O)c3ccc4[nH]c(=O)ccc4c3)C2)cc1Cl` (stereo unspecified), the survival is 82%.

Take `COc1ccc(CNS(=O)(=O)c2ccc3c(c2)C(C)(C)C(=O)N3C)cc1OC`: the survival was 76%.

On to `O=C1c2[nH]nc(-c3ccc(F)cc3)c2C(c2ccccc2F)N1c1ccccc1` (stereo unspecified), for which the survival was 10% (active).

As for `CC1CCN(c2nc3nonc3nc2Nc2ccc(F)cc2)CC1`, the survival is 78%.

On to `CCc1cccc(NC(=O)CCNS(=O)(=O)c2cccc3nonc23)c1`, for which the survival was 97%.

Take `Cc1ccc2cccc(NC(=O)COc3ccccc3Cl)c2n1`: the survival was 179%.

Take `NC(=O)CN1C(=O)C2(SCC(=O)N2c2cccc(F)c2)c2ccccc21` (stereo unspecified): the survival was 78%.

Take `Cc1ccc(Sc2c(C)nn(C(=O)COc3ccc(F)cc3)c2C)cc1`: the survival is 92%.

Consider `O=C(NCC(c1cccnc1)N1CCN(Cc2ccccc2)CC1)C(=O)Nc1cccc(Cl)c1` (stereo unspecified), for which the survival was 77%.

In the case of `COc1ccc(N2CCN(S(=O)(=O)c3c(C)nc4sc(C)cn4c3=O)CC2)cc1`, the survival is 92%.

`CCOc1ccccc1NC(=O)C1=C(C)Nc2ncnn2C1c1ccccn1` (stereo unspecified): the survival was 25% (active).

Consider `CCCCN1CC(c2nc3ccccc3n2CCCCOc2ccccc2C)CC1=O` (stereo unspecified), for which the survival was 34% (active).

Take `CCCNC(=O)Cn1ncc2c3ccccc3n(CCC)c2c1=O`: the survival was 128%.

As for `O=C(CSc1nc(-c2cccs2)cc(C(F)(F)F)n1)Nc1ccccc1Cl`, the survival is 121%.

In the case of `COc1cccc(NC(=O)C2CCCN2S(=O)(=O)c2ccc3nc(-c4ccccc4)[nH]c3c2)c1` (stereo unspecified), the survival was 44% (active).

For `COc1ccc(N2CCOCC2)cc1`, the survival was 89%.

On to `CCOC(=O)c1cc2c(=O)n3ccccc3nc2n(CCCOC)c1=NC(=O)c1cc2ccccc2o1`, for which the survival is 65%.

Regarding `COc1ccc(NC(=O)C2Cc3ccccc3CN2S(=O)(=O)c2ccccc2)cc1OC` (stereo unspecified), the survival was 94%.

Take `COc1ccc(S(=O)(=O)N2CCN(c3ccccc3F)CC2)cc1-c1noc(C)n1`: the survival was 59%.

As for `COC(=O)C1C(=O)C2=C(CC1C)Nc1ccccc1NC2c1ccc(N(C)C)cc1` (stereo unspecified), the survival is 79%.

In the case of `O=C(COc1ccccc1)Nc1ccc(S(=O)(=O)N(Cc2ccccc2)c2ccccc2)cc1`, the survival is 61%.

With `CCCC(=O)NCCc1nc2ccccc2n1Cc1c(F)cccc1Cl`, the survival is 69%.

Take `O=C(Nc1nc2c(F)cccc2s1)c1ccc(S(=O)(=O)N2CCCc3ccccc32)cc1`: the survival is 102%.

Take `Cc1cccc(Nc2c(-c3ccsc3)nc3nc(C)cc(C)n23)c1`: the survival is 130%.

Turning to `COc1cccc(C2=C(C(C)=O)Sc3nnc(C4CCCCC4)n3N2C(C)=O)c1`, the survival was 81%.

As to `CCc1cccc(CC)c1NC(=O)c1c(C)oc2ccc(O)c(CN3CCCC3)c12`, the survival is 113%.

Regarding `CCOc1ccc(NC(=O)c2ccc(F)c(S(=O)(=O)N(Cc3ccc(C(=O)OC)cc3)Cc3ccc(OC)c(OC)c3)c2)cc1`, the survival was 47% (active).

As for `c1ccc(Cc2nnc(SCc3nc(-c4cccs4)no3)n2-c2ccccc2)cc1`, the survival was 56%.

With `Cc1ccc(CNC(=O)C2CCN(C(=O)N3CC(C)Oc4ccc(Cl)cc43)CC2)cc1` (stereo unspecified), the survival was 57%.

In the case of `O=C(Cc1ccc(F)cc1)N1CCC(c2nc3c(nnn3Cc3ccc(Cl)cc3)c(=O)[nH]2)CC1`, the survival was 27% (active).

As for `Cc1ccc2cccc(NC(=O)c3cccc4ccccc34)c2n1`, the survival was -2% (active).

As for `Cc1cc(C)cc(NC(=O)NCc2noc3ccccc23)c1`, the survival is 52%.

Turning to `CCOC(=O)c1c(NC(=O)CS(=O)(=O)c2ccc(Cl)cc2)sc2c1CCCC2`, the survival is 77%.

Consider `CCOC(=O)c1sc(NC(=O)C2c3ccccc3Oc3ccccc32)c(C#N)c1C`, for which the survival is 72%.

As to `CCOc1ccccc1NC(=O)NCc1noc2ccc(C)cc12`, the survival was 35% (active).

With `CCCCN(C(=O)C1CCC1)c1nnc(-c2ccncc2)s1`, the survival was 96%.

Consider `COc1ccc(Cl)cc1NC(=O)CCS(=O)(=O)c1cccc2nonc12`, for which the survival was 146%.

As to `O=C(Nc1ccc(N2CCC(N3CCCCC3)CC2)c(C(=O)O)c1)c1ccc(Br)cc1`, the survival was 101%.

In the case of `Cc1cccc(C)c1OCCCCn1c(C2CC(=O)N(c3ccc(F)cc3)C2)nc2ccccc21` (stereo unspecified), the survival was 77%.

On to `Cc1oc(-c2ccc(Cl)cc2)nc1CN1CCC(C(=O)NCCCN2CCN(c3cccc(Cl)c3)CC2)CC1`, for which the survival is 42% (active).

In the case of `N#C/C(=C\c1ccc(-c2ccccc2)o1)C(=O)Nc1ccccc1`, the survival is 90%.

On to `CCS(=O)(=O)NCC(c1ccco1)N1CCN(c2ccc(OC)cc2)CC1` (stereo unspecified), for which the survival was 91%.

For the compound `CC(C)c1ccc(OCC(=O)Nc2c(C(=O)c3ccc(F)cc3)oc3ccccc23)cc1`, the survival was 65% (active).

Take `COc1ccc(CNC(=O)c2cnc3sc(N4CCCCCC4)nn3c2=O)cc1`: the survival was 101%.

As for `CCc1ccc(C2c3c(oc4ccc(F)cc4c3=O)C(=O)N2CCc2ccc(OC)cc2)cc1` (stereo unspecified), the survival is 94%.

`Cc1ccc(C(c2sc3nc(-c4ccco4)nn3c2O)N2CCN(Cc3ccccc3)CC2)cc1` (stereo unspecified): the survival was 112%.

In the case of `Cc1nc2nncn2c(N2CCN(c3ccccc3)CC2)c1C`, the survival was 83%.

As for `CC(C)(C)c1ccc(OCCn2cc(C(=O)c3ccco3)c3ccccc32)cc1`, the survival was 35% (active).

As to `Cc1cccc(OCC(=O)OC2CCN(C)CC2)c1`, the survival is 100%.

As to `O=C(OCc1ccccc1)c1ccc(-c2nnn(Cc3ccccc3F)n2)cc1`, the survival was 98%.

Turning to `COc1ccccc1Nc1nn2c(=O)c3ccc(C(=O)N4CCCC(C)C4)cc3nc2s1` (stereo unspecified), the survival was 61%.

As to `COc1ccc(NC(=O)CC2C(=O)N(c3ccc(C)cc3)C(=O)N2CCc2ccccc2)cc1` (stereo unspecified), the survival is 62%.

Turning to `O=[N+]([O-])c1cc(-c2nc(-c3ccccn3)no2)ccc1NCc1ccccc1`, the survival is 39% (active).

Take `CCS(=O)(=O)NCCc1csc2nc(-c3ccc(C)cc3)nn12`: the survival is 83%.

As to `COc1ccc(OC)c(NC(=O)c2nc(SCc3ccccc3F)ncc2Cl)c1`, the survival was 70%.

For the compound `Cc1cc(C)cc(N(C)S(=O)(=O)c2nnc(NC(=O)COc3ccc(Cl)cc3)s2)c1`, the survival is 80%.

Turning to `Cc1ccc(Nc2ncc(C(=O)N3CCN(c4ccc(F)cc4)CC3)c3ccccc23)cc1Cl`, the survival is 76%.

For the compound `CCOc1ccc(CNC(=O)C2CCN(S(=O)(=O)c3cn(C)cn3)CC2)cc1`, the survival is 99%.

Consider `Cc1ccccc1Cn1c(=O)n(CCCCC(=O)NCc2ccccc2Cl)c(=O)c2ccccc21`, for which the survival was 93%.

As to `CCOc1ccc(CCNC(=O)c2cc3c(=O)n(C)c4ccccc4c3s2)cc1OCC`, the survival was 56%.

Regarding `CCOc1ccc(NC(=O)CSc2c3c(nc4ccccc24)CCCC3)cc1`, the survival is 88%.

As to `COc1ccc(C2C=C(c3ccccc3)Nc3nc(NC(C)=O)nn32)cc1` (stereo unspecified), the survival is 53%.

For the compound `Cc1ccc(CNC(=O)c2nc(SCc3ccccc3C)ncc2Cl)cc1`, the survival was 76%.

Take `Cc1cccc(N2C(=O)CS/C2=N/NC(=O)c2cccc(Cl)c2)c1`: the survival was 97%.

For `Cc1ccc(C(=O)c2cn(CC(=O)Nc3ccc(C)cc3Cl)c3nc(C)ccc3c2=O)cc1`, the survival is 99%.

Take `COCCn1c(SCC(=O)c2ccccc2)nc2cc(C(=O)NC3CCCC3)ccc2c1=O`: the survival is 87%.

`CC(C)NC(=O)Cn1nnc(-c2ccc(Cl)cc2)n1`: the survival is 82%.

`O=C(NCc1ccc(F)cc1)c1ccc2c(c1)N(Cc1c(F)cccc1Cl)C(=O)CS2`: the survival is 40% (active).

`Cc1cccc(-c2nc(C)c(CCNC(=O)C(=O)Nc3ccccc3C#N)s2)c1`: the survival is 85%.

Regarding `Cc1cc(C)n(C(C)CC(=O)NCc2ccc(Cl)cc2)n1` (stereo unspecified), the survival is 69%.

For the compound `CCC(=O)N1CCc2cc(CNS(=O)(=O)c3ccc(Br)s3)ccc21`, the survival was 47% (active).

In the case of `CCc1nnc(SCc2ccc(F)cc2Cl)c2cc3sccc3n12`, the survival was 80%.

On to `O=C1C2C(C(=O)N1CC1CCCO1)C1C=CC2C12CC2` (stereo unspecified), for which the survival is 80%.

Consider `Cc1cccc(Cn2c(Cc3ccccc3)nc3ccccc32)c1`, for which the survival is 22% (active).

As to `CCn1c(=O)c2sccc2n2c(CCCC(=O)N3CCN(c4ccccc4OC)CC3)nnc12`, the survival is 91%.

As for `Cc1cc(Cl)ccc1NC(=O)CCn1nc(C)c2c(C)n(-c3ccccc3)nc2c1=O`, the survival is 72%.

Turning to `COc1cccc(NC(=O)Cn2c(=O)n(Cc3ccccc3)c(=O)c3ccccc32)c1`, the survival is 125%.

For `Cc1ccc2nc(-c3cccc(NC(=O)c4cccc5ccccc45)c3)oc2c1`, the survival is 50%.

Take `Cc1nn2c(-c3ccco3)ccnc2c1-c1ccc(Cl)cc1`: the survival was 94%.

For the compound `COc1ccccc1-c1cc2nc(C)c(CCC(=O)Nc3cc(C)ccc3C)c(C)n2n1`, the survival is 60%.

`COc1ccc(CN=C(N)N=C(N)N)cc1`: the survival was 95%.

As to `CS(=O)(=O)N(Cc1ccccc1)c1ccc(C(=O)Nc2ccc(Cl)cc2)cc1`, the survival was 145%.

Regarding `Cc1cc(F)ccc1-n1nnc(C(N)=O)c1C`, the survival was 76%.

On to `COc1ccc(C(=O)N(Cc2ccco2)Cc2ccccc2F)cc1Cl`, for which the survival is 98%.
